Hits are enriched below; roughly 3.2% of the tested compounds scored in any of these assays.
LASV entry inh = qHTS for Inhibitors of binding or entry into cells for Lassa Virus; AID 540256, 2011; Potency, µM (highest dose often 37.9 µM), hits mostly inhibitors; hit rate 1.2% among 300,000; Lassa virus pseudotype entry inhibition, cell reporter; calls by dose curve; tested in HEK293 cells; also: nearly all actives have a fitted effect of over 50% in size
MARV entry inh = qHTS for inhibitors of binding or entry into cells for Marburg Virus; Potency, µM (series often up to 37.8 µM), usual class: inhibitors; hit rate 1.8% among 300,000; AID 540276, 2011; Marburg virus pseudotyped entry inhibition, cell reporter; calls by dose curve; tested in HEK293 cells
FMDV antiviral = High Throughput Screening for Foot and Mouth Disease Virus Antivirals; FMDV antiviral cell-based qHTS; Potency, µM (series often up to 57.9 µM), hits mostly inhibitors; hit rate 1.2% among 410,000; calls by dose curve; tested in HEK293T cells; also: read-out not given here; nearly all actives have a fitted effect of over 45% in size
VACV Venus inh = qHTS for Stage-Specific Inhibitors of Vaccinia Orthopoxvirus: Venus Reporter Primary qHTS. Vaccinia virus Venus reporter expression, fluorescence. Potency, µM (top dose mostly 36.5 µM), hits mostly inhibitors. hit rate 0.46% among 330,000. AID 720580, 2013; calls by dose curve; tested in A549 cells; also: nearly all actives have a fitted effect of over 30% in size
Vaccinia mCherry = qHTS for Stage-Specific Inhibitors of Vaccinia Orthopoxvirus: mCherry Reporter Primary qHTS; Vaccinia virus mCherry reporter infection, fluorescence; Potency, µM (highest dose often 36.5 µM), actives largely listed as inhibitors; hit rate 0.63% among 310,000; calls by dose curve; tested in A549 cells; also: nearly all actives have a fitted effect of over 35% in size
Numbers stand for hits; i = inactive; ? = inconclusive; nt = no result shown; [ ] = remark or other dose.

SMILES	LASV entry inh	MARV entry inh	FMDV antiviral	VACV Venus inh	Vaccinia mCherry
O=C(Nc1cc(SCCO)cc([N+](=O)[O-])c1)c1ccc(Br)o1	?	?	32µM	i	?
COc1cc(-c2noc(CCCC(=O)NC3CCCCC3)n2)cc(OC)c1OC	i	i	i	nt	nt
CCCC1=Nc2cc(C(=O)NCCOC)ccc2Sc2ccccc21	?	?	i	i	?
NS(=O)(=O)c1ccc(N=Nc2c(-c3ccccc3)[nH]n(-c3nc(-c4ccccc4)cs3)c2=O)cc1	?	22µM	i	i	i
CC(C)c1c(C(=O)NCC(C)(C)N2CCOCC2)cnn1-c1nccc(-c2ccccc2F)n1	nt	nt	i	i	i
CC(O)CN=c1cc(-c2ccccc2)oc2ccc(Cl)cc12 (configuration not stated)	i	?	i	i	nt
CC(=O)Nc1ccc(/C=C/c2ccncc2)cc1	nt	nt	nt	i	i
CCN1CCN(S(=O)(=O)c2ccc(Cl)c(C(=O)Nc3ccccc3N3CCCCC3)c2)CC1	?	11µM	i	i	i
Cc1nn(-c2ccccc2)c(C)c1NC(=O)COc1ccc(Br)cc1Cl	?	i	22µM	i	i
CCN(CC)c1ccc(/C=N/NC(=S)NCc2ccco2)cc1	2.1µM	?	?	i	?
CCC(=O)/C=C1/Sc2ccc(OC)cc2N1CCO	i	i	i	i	i
COc1ccc(C)cc1Nc1n[n+](-c2ccccc2)c(-c2ccc(OC)c(OC)c2OC)s1	nt	nt	?	i	?
CCOC(=O)c1c(CN(C)C)n(-c2ccccc2)c2cc(Br)c(OC)cc12	?	10µM	i	?	i
C#CCn1cc(/C=C2\NC(=O)NC2=O)c2ccccc21	i	?	i	i	4.5µM
C=C1C2CC[C@@]3(C)C(c4ccoc4)OC(=O)C[C@@]13OC1CC(OC(C)=O)C(C)(C)C(CC(=O)OC)[C@@]12C (some centres not stated)	nt	nt	?	i	i
CCOc1ccc(-c2cc(CCCC(=O)Nc3cccc(OC)c3)no2)cc1	0.82µM	?	?	?	i
CCCCC[n+]1ccn(C2=C([O-])c3ccccc3C(=O)/C2=N\S(=O)(=O)c2ccc(Br)cc2)c1	nt	nt	i	nt	nt
CC(NC(=O)c1cccc(Nc2nc3ccccc3n3nnnc23)c1)c1ccccc1 (configuration not stated)	?	nt	?	10µM	?
CCN(C(=O)c1cc2c(C)nc3ccccc3c2o1)c1cc(Cl)ccc1OC	?	13µM	?	i	i
CCCN(CC(=O)Nc1ccccc1C)C(=O)CCl	?	?	13µM	4.5µM	4.5µM
COc1cc2c(cc1[N+](=O)[O-])-c1ccc([N+](=O)[O-])cc1C2=NNC(N)=S	nt	nt	i	i	i
CN(C)CCNC(=O)c1cc2c(s1)-c1ccc(Cl)cc1SC2	nt	nt	?	3.55µM	?
CC(C)CCC(C)N=Cc1c(O)n(Cc2ccccc2)c(=O)c2ccccc12 (configuration not stated)	i	12.6µM	i	i	nt
CCCN(CCC)CCCNC(=O)c1cc2c(=O)n(CC)c3ccccc3c2s1	?	10µM	i	i	i
CCC1C(=O)NCCN1Cc1ccc2c(c1)CN(Cc1cccn1-c1ccc(Cl)cn1)CCO2 (configuration not stated)	nt	nt	i	i	i
SMILES	LASV entry inh	MARV entry inh	FMDV antiviral	VACV Venus inh	Vaccinia mCherry
CN(C)CCNc1ccc(CO)c2sc3ccc(O)cc3c(=O)c12	1µM	0.89µM	i	?	?
Cc1cccc(N=C2NC(=O)/C(=C/c3cccn3C)S2)c1C	?	8.9µM	i	i	i
COc1ccc(Br)cc1C(=O)Nc1cccc(-c2nnc(-c3ccco3)o2)c1	i	21µM	nt	i	i
Nc1nc(C2CC2)c(Sc2sc(N)nc2C2CC2)s1	2.5µM	?	25µM	?	nt
COCCCNc1nc(CC(C)C)nc2c1nnn2Cc1ccccc1	nt	nt	i	nt	nt
N/C(=N\OC(=O)/C=C/c1ccccc1Cl)c1cccnc1	i	?	i	i[7.34 µM]	i[7.34 µM]
O=C(c1cc2c(s1)-c1ccccc1S(=O)(=O)C2)N1CCN(Cc2ccccc2)CC1	nt	i	20µM	?	?
COc1ccc(CCNC(=O)c2cnn(-c3nccc(-c4ccco4)n3)c2C)cc1	nt	nt	i	i	i
O=C(N/N=C/c1ccc(OC(F)F)cc1OC(F)F)c1ccc(Br)cc1	i	i	i	nt	nt
O=C(Nc1sc2c(c1C(=O)O)CCCCC2)c1cccs1	nt	nt	i	?	i
CCCCCc1ccc(OCCCC[n+]2ccc(C)cc2)c(CCCCC)c1	4.5µM	?	?	?	?
CN(C)c1ccc([C@H]2[C@@H]3C(=O)N(c4ccc(C(=O)O)cc4)C(=O)[C@H]3ON2c2ccccc2)cc1	nt	i	nt	nt	nt
COc1cc(C(=O)NCC(c2ccco2)N2CCOCC2)cc(OC)c1OC (configuration not stated)	i	i	i	i	i
O=C(NCc1ccncc1)c1cnn(-c2nccc(-c3cccs3)n2)c1C1CC1	nt	nt	i	i	i
N#Cc1cn(C2OC(CO)C(O)C2O)c2ncnc(N)c12 (configuration not stated)	0.63µM	?	i	?	?
O=C1CCc2cc(Br)ccc2O1	i	?	i	i	i
CCc1ccc(N/C(SCc2ccccc2C)=C(/C#N)C(=O)NCc2ccco2)cc1	8.2µM	?	i	nt	nt
CCCCn1c(N)c(N(CCOC)C(=O)c2c(CC)noc2C)c(=O)[nH]c1=O	nt	nt	i	nt	nt
COc1ccc(OC)c(-c2nn(-c3ccccc3)cc2C(=O)NC2(C)CCS(=O)(=O)C2)c1 (configuration not stated)	nt	nt	i	i	i
CCc1ccc(NC(=O)c2sc3nc(C)nc(N4CCN(c5ccccn5)CC4)c3c2C)cc1	i	10µM	2.2µM	i	i
N#Cc1nc(-c2ccc(OCc3ccc(Cl)cc3)cc2)oc1N1CCCC1	nt	nt	nt	i	i
Cc1ccc(-c2cnc(C(O)c3cccc(Cl)c3)[nH]2)cc1 (configuration not stated)	nt	nt	i	i	i
COc1ccc(NC(=O)C[C@H]2C(=O)N(CCc3ccccc3)C[C@@H]2CSC)cc1	i	nt	i	i	i
CC(NC(=O)Cn1ccsc1=N)C12CC3CC(CC(C3)C1)C2 (configuration not stated)	?	10µM	i	i	i
COc1cc(=O)n2c(c1C(=O)NCc1ccsc1)CCN(Cc1nc3ccccc3[nH]1)CC2	nt	nt	i	i	i
Cc1ccc(C(=O)N[C@@H](C)CN2C3=NC[C@H](Cc4ccccc4)N3C[C@H]2Cc2ccc(O)cc2)cc1Br	nt	nt	i	12.6µM	?
Cc1sc2ncnc(N3CCC(C(=O)NNC(=O)COc4ccc(Cl)cc4)CC3)c2c1C	nt	nt	i	nt	nt
